These results are taken from PubChem BioAssay (NCI).

“And” between values parts separate entries of the source, which are not always exact repeats. Identical values can stand only once. About 83,000 compounds went through this panel and 20% of them were active in at least one assay; those are over-represented in the sample as a whole.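 Method: cells in 96-well plates; compound added at one concentration; 48 h incubation; percent growth measured; values under 10 scored active.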 The source made the active and inactive calls.

This assay deals with MDA-MB-468 breast. Kind of assay: NCI-60 one-dose screen, 48 h (100 = growth as untreated, 0 = no growth, -100 = all killed). The note with it: 10 µM unless noted.
Regarding `CCOC(=O)C1=C(c2ccccc2)N=C2SC=C(c3cccc([N+](=O)[O-])c3)N2C1c1ccc(O)cc1` (centres undefined), the growth is 93.7% (inactive). Under `N#Cc1c(Nc2ccc(N3CCOCC3)cc2)nc(SCC(=O)c2ccc(Br)cc2)nc1-c1ccccc1` stands 113% (inactive); under `CC1(C)CN(Cc2ccccc2)CCN1Cc1ccccc1`, 106% (inactive). For `CC1(C)CCc2cc(-c3ccn(S(=O)(=O)c4ccc(Cl)cc4)n3)ccc2O1` the value was 48.9% (inactive).

On to `N#Cc1ccc(NC(=O)Nc2ccc(Cc3ccc(NC(=O)Nc4ccc(C#N)cc4)cc3)cc2)cc1`, for which the growth was -7.75% (active). For `COc1ccc2[nH]c(-c3ccc(Cl)cc3)cc(=O)c2c1` the value was 99% (inactive). For `COc1ccncc1C#Cc1cncc(C(=O)Nc2ccc(CN3CCN(C)CC3)c(C(F)(F)F)c2)c1` the value was 73.1% (inactive); for `CN1CCN(Cc2ccc(NC(=O)c3cccc(C#Cc4cnc(N)c5ncccc45)c3F)cc2C(F)(F)F)CC1`, 70.6% (inactive); for `O=C1/C(=C\c2ccc(Br)cc2)CN(C(=O)c2ccccc2F)C/C1=C\c1ccc(Br)cc1`, -54.1% (active). Under `O=C1C(Cl)=C(Nc2ccccc2)C(=O)c2ccccc21` stands -77.8% (active); under `CCN(CC)CCc1nc(-c2ccccc2)no1`, -1.63% (active) and 78.5% (inactive); under `CCOC(=O)c1ccc(NC(=O)CCCN(CC)CC)cc1`, 115% (inactive). In the case of `O=C(NCCc1ccccc1)Nc1ccc2cc3ccc(NC(=O)NCCc4ccccc4)cc3nc2c1`, the growth is -5.36% (active). For `COc1cc(-c2nc3occn3c2-c2ccnc(NCCCNS(=O)(=O)c3ccccc3)n2)ccc1F` the value was 5.92% (active).
